In the supplement of paper PMC7393113:
Values joined by “and” are separate entries in the source; they are usually repeats but may differ in a detail not shown here. Equal values may be shown once. ± gives the standard deviation of the averaged measurements.

Tested on: iBMDM (immortalised mouse bone-marrow-derived macrophages), LPS-stimulated
Test: mitochondrial superoxide (MitoSOX fluorescence) fold increase over unstimulated control; higher = more LPS-induced mitochondrial ROS (less inhibition)
Conditions: inhibitor concentration: 500 nM, LPS: 100 ng/ml
How it was run: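 Immortalised mouse bone-marrow-derived macrophages were seeded in triplicate in black 96-well plates and moved to phenol-red-free 1% FCS/DMEM for 20 h. They were pretreated 30 min with kinase inhibitors (500 nM), loaded with 1 μM MitoSox for 10 min, then given LPS (100 ng/ml). Fluorescence (excitation/emission 510/580 nm, ClarioStar plate reader) was read every 60 min for 4 h. Mitochondrial superoxide is fold induction over untreated control macrophages, averaged over three replicates.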

Row | Structure (SMILES) | mitochondrial superoxide (time after LPS: 1 h) | mitochondrial superoxide (time after LPS: 2 h) | mitochondrial superoxide (time after LPS: 4 h)
1 | Nc1ccc(-c2ccc3ncc4ccc(=O)n(-c5cccc(C(F)(F)F)c5)c4c3c2)cn1 [Torin 2] | 1.18 ± 0.042 | 1.17 ± 0.05 | 1.24 ± 0.1
2 | O=c1cc(N2CCOCC2)oc2c1ccc1ccccc12 | 1.13 ± 0.049 | 1.11 ± 0.062 | 1.17 ± 0.062
3 | CCCNC(=O)Nc1ccc(Oc2ncnc3cc(OC)c(OC)cc23)cc1Cl | 1.15 ± 0.055 | 1.21 ± 0.066 | 1.22 ± 0.024
4 | Clc1ccc(Nc2nnc(Cc3ccncc3)c3ccccc23)cc1 [Vatalanib (PTK787) 2HCl] | 1.42 ± 0.075 | 1.5 ± 0.09 | 1.53 ± 0.057
5 | CC(C)c1cnn2c(NCc3ccccc3)cc(NCCCCCCN)nc12 | 1.16 ± 0.054 | 1.25 ± 0.025 | 1.47 ± 0.059
6 | COc1ccc(F)c(F)c1C(=O)c1cnc(NC2CCN(S(C)(=O)=O)CC2)nc1N | 1.28 ± 0.081 | 1.57 ± 0.13 | 1.8 ± 0.14
7 | COc1cc(Nc2ncc(F)c(Nc3ccc4c(n3)N(COP(=O)(O)O)C(=O)C(C)(C)O4)n2)cc(OC)c1OC [Fostamatinib (R788)] | 1.29 ± 0.026 | 1.429 ± 0.0045 | 1.71 ± 0.034
8 | COc1cc2ncnc(Nc3ccc(O)c(Br)c3)c2cc1OC | 1.04 ± 0.047 | 1.04 ± 0.082 | 1.07 ± 0.12
9 | Cc1cc(Nc2nc(N[C@@H](C)c3ccc(F)cc3)c(C#N)cc2F)n[nH]1 | 1.09 ± 0.054 | 1.18 ± 0.028 | 1.31 ± 0.085
10 | Cn1cnc(-c2cc3nccc(Oc4ccc(NC(=S)NC(=O)Cc5ccccc5)cc4F)c3s2)c1 | 1.06 ± 0.021 | 1.14 ± 0.057 | 1.26 ± 0.059
11 | CN1CCN(c2ccc3nc(-c4c(N)c5c(F)cccc5[nH]c4=O)[nH]c3c2)CC1 [Dovitinib (TKI-258, CHIR-258)] | 1.62 ± 0.087 | 1.7 ± 0.026 | 1.91 ± 0.073
12 | COCCOc1ccc2c(c1)ncn2-c1ccc2cccc(N3CCC(N)CC3)c2n1 | 1.15 ± 0.048 | 1.19 ± 0.035 | 1.3 ± 0.038
13 | Cc1cnc(NC(=O)Nc2cc(Br)c(C)cc2OC[C@@H]2CNCCO2)cn1 | 1.116 ± 0.011 | 1.262 ± 0.0098 | 1.55 ± 0.052
14 | CCN(CC)CCNC(=O)c1c(C)[nH]c(/C=C2\C(=O)Nc3ccc(F)cc32)c1C [Sunitinib Malate] | 1.61 ± 0.057 | 1.73 ± 0.072 | 1.7 ± 0.099
15 | Cc1[nH]c(/C=C2\C(=O)Nc3ccc(S(=O)(=O)N(C)c4cccc(Cl)c4)cc32)c(C)c1C(=O)N1CCN(C)CC1 | 1.33 ± 0.11 | 1.4 ± 0.15 | 1.67 ± 0.27
16 | Nc1cc(C(F)(F)F)c(-c2cc(N3CCOCC3)nc(N3CCOCC3)n2)cn1 [BKM120 (NVP-BKM120, Buparlisib)] | 1.33 ± 0.034 | 1.41 ± 0.024 | 1.53 ± 0.05
17 | COc1cc(N2CCC(N(C)C)CC2)ccc1Nc1ncc(Cl)c(Nc2ccccc2P(C)(C)=O)n1 | 1.15 ± 0.031 | 1.27 ± 0.11 | 1.33 ± 0.076
18 | CCC[C@H](NC(=O)/C(C#N)=C/c1cccc(Br)n1)c1ccccc1 [Degrasyn (WP1130)] | 1.18 ± 0.047 | 1.34 ± 0.032 | 1.48 ± 0.038
19 | CN(c1ncccc1CNc1nc(Nc2ccc3c(c2)CC(=O)N3)ncc1C(F)(F)F)S(C)(=O)=O | 1.27 and 1.06 | 1.34 and 1.11 | 1.63 and 1.11
20 | COc1ccc(S(=O)(=O)N(C(C)=O)c2ccccc2/C=C/c2cc[n+]([O-])cc2)cc1 | 1.15 ± 0.035 | 1.17 ± 0.058 | 1.32 ± 0.05
21 | Cc1ccccc1-n1c(Cn2nc(-c3cccc(O)c3)c3c(N)ncnc32)nc2cccc(C)c2c1=O | 1.28 ± 0.017 | 1.34 ± 0.033 | 1.42 ± 0.034
22 | Cc1nc(N)sc1-c1ccnc(Nc2ccc(N3CCOCC3)cc2)n1 | 1.49 ± 0.063 | 1.55 ± 0.023 | 1.7 ± 0.02
23 | O=C(c1cccc(Cl)c1F)N1CCN(Cc2cccc(Nc3nccs3)n2)CC1 | 1.15 ± 0.018 | 1.22 ± 0.048 | 1.37 ± 0.053
24 | O=C(NCc1cccc(O)c1)Nc1nc(-c2ccncc2)cs1 | 1.36 ± 0.026 | 1.44 ± 0.015 | 1.64 ± 0.017
25 | Cc1ccc([N+](=O)[O-])cc1S(=O)(=O)N(C)/N=C/c1cnc2ccc(Br)cn12 | 1.17 ± 0.09 | 1.17 ± 0.015 | 1.21 ± 0.027
26 | C[C@@]1(C(=O)Nc2ccc(F)nc2)CCCN1c1nc(Nc2cc(C3CC3)n[nH]2)c2cccn2n1 | 1.38 ± 0.051 | 1.43 ± 0.06 | 1.45 ± 0.066
27 | C#Cc1cccc(Nc2ncnc3cc4c(cc23)OCCOCCOCCO4)c1 [Icotinib] | 1.16 ± 0.036 | 1.19 ± 0.021 | 1.31 ± 0.02
28 | CNC(=O)c1c(F)cccc1Nc1nc(Nc2cc3c(cc2OC)CCN3C(=O)CN(C)C)nc2[nH]ccc12 | 1.28 ± 0.057 | 1.47 ± 0.031 | 1.64 ± 0.015
